PubChem BioAssay (NCATS)
Results filed as inconclusive are left out. A call without a number means that no potency is given here. Calls of active or inactive are those of the source. Calls come from the whole dose curve; as a rule, active = well fitted inhibition curve with a large enough effect; inconclusive = small, poorly fitted or top-dose-only effect; inactive = flat fitted curve, though single readings scatter.

The compounds below were run on CP211 (assay: qHTS profiling for inhibitors of Plasmodium falciparum proliferation (AID 504749; note: nearly all actives have a fitted effect of over 60% in size)). Conditions: P. falciparum in erythrocytes, SYBR Green DNA, 72 h; series mostly up to 28.7 µM.
Procedure, shortened: (§1)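 In a 72 h erythrocytic culture (37 C, humidified, 5% CO2) at 2.5% hematocrit and 0.3% starting parasitemia, compounds were tested; SYBR Green I in detergent lysis buffer stained parasite DNA overnight.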
Potency is the fitted concentration of half-maximal effect.

Row | Structure (SMILES) | Potency
1 | CN(C)CCCSc1ccccc1NC(=O)/C=C/c1ccccc1 | inactive
2 | O.O.O.O.O.O.O.O=S(=O)([O-])[O-].[Co+2] | 9.53 µM (active)
3 | CN1C(C(=O)Nc2ccccn2)C(=O)c2sc(Cl)cc2S1(=O)=O (centres undefined) | inactive
4 | c1ccc2c(c1)OCC(CN1CCCCC1)O2 (centres undefined) | inactive
5 | Cc1ncc[nH]1 | inactive
6 | C[C@]12CCC(=O)C[C@@H]1CC[C@@H]1[C@@H]2CC[C@]2(C)C=CC[C@@H]12 | inactive
7 | CN(C)C(=O)CCSC(SCCC(=O)O)c1cccc(/C=C/c2ccc3ccc(Cl)cc3n2)c1 (centres undefined) | inactive
8 | CC(=O)Nc1ccc(NC(=S)NC(=O)c2ccc(C(C)(C)C)cc2)cc1 | inactive
9 | COc1cc(C)c(/C=C/C(C)=C/C=C/C(C)=C/C(=O)O)c(C)c1C | inactive
10 | O=P(O)(O)OP(=O)(O)O | inactive
11 | CCOC(=O)C1=C(COCCN)NC(C)=C(C(=O)OC)C1c1ccccc1Cl (centres undefined) | inactive
12 | COc1ccc2c(=O)c(C)c(-c3ccccc3)oc2c1CN(C)C | inactive
13 | Cc1c(C)c2c(c(C)c1OC(=O)CCC(=O)O)CC[C@@](C)(CCC[C@H](C)CCC[C@H](C)CCCC(C)C)O2 | inactive
14 | CCCCO | inactive
15 | C[C@H](CCCC(C)(C)O)[C@H]1CC[C@H]2[C@@H]3CC=C4C[C@@H](O)CC[C@]4(C)[C@H]3CC[C@]12C | inactive
16 | COC(=O)[C@@H](N)CS | inactive

Row | Structure (SMILES) | Potency
17 | O=C(O)CCC(=O)c1ccc(-c2ccccc2)cc1 | inactive
18 | CC(C)=CCC/C(C)=C/C=C/C(C)=C/C=C/C(C)=C/C=C/C=C(C)/C=C/C=C(C)/C=C/C=C(\C)CCC=C(C)C | inactive
19 | Cc1cc(-c2ccc(N=Nc3c(S(=O)(=O)O)cc4cc(S(=O)(=O)O)cc(N)c4c3O)c(C)c2)ccc1N=Nc1c(S(=O)(=O)O)cc2cc(S(=O)(=O)O)cc(N)c2c1O | inactive
20 | C[C@H](N)C(=O)N[C@@H](C)P(=O)(O)O | inactive
21 | Cc1ncc(C[n+]2csc(CCO)c2C)c(N)n1 | inactive
22 | O=C(OCc1ccccc1)c1cccnc1 | inactive
23 | CC(C)NCC(O)COc1ccccc1-n1cccc1 (centres undefined) | inactive
24 | Nc1ccc(N=Nc2ccccc2)c(N)n1 | inactive
25 | Cn1c(O)c(N=NC(N)=S)c2ccccc21 | inactive
26 | CCCc1nc(C(C)(C)O)c(C(=O)OCc2oc(=O)oc2C)n1Cc1ccc(-c2ccccc2-c2nn[nH]n2)cc1 | inactive
27 | O=P(O)(O)OC[C@H](O)CO | inactive
28 | C/C=C/C=C/C(=O)O | inactive
29 | Cn1c(=O)c2c(ncn2CCOC(=O)C(C)(C)Oc2ccc(Cl)cc2)n(C)c1=O | inactive
30 | CCC(=O)c1ccc2c(c1)N(CCCN1CCN(CCO)CC1)c1ccccc1S2 | 13.5 µM (active)
31 | O=C(O)CC/C=C\CC[C@@H]1[C@@H](N2CCCCC2)[C@@H](O)C[C@@H]1OCc1ccc(-c2ccccc2)cc1 | inactive
32 | CCN(CC)CCOc1ccc2nc(N(C)C)sc2c1 | inactive

Each compound was assayed on CP215 in the same assay as above. Conditions: P. falciparum in erythrocytes, SYBR Green DNA, 72 h; series mostly up to 28.7 µM.
Procedure, shortened: as §1

Row | Structure (SMILES) | Potency
33 | CN(C)CCCSc1ccccc1NC(=O)/C=C/c1ccccc1 | inactive
34 | CN1C(C(=O)Nc2ccccn2)C(=O)c2sc(Cl)cc2S1(=O)=O (centres undefined) | inactive
35 | c1ccc2c(c1)OCC(CN1CCCCC1)O2 (centres undefined) | inactive
36 | COc1ccc(C(=O)c2ccc(C)cc2)c(O)c1 | inactive
37 | N=C(N)c1ccc(/C=C/c2ccc(C(=N)N)cc2O)cc1 | 5.36 µM (active)
38 | CCCOc1cc(N)ccc1C(=O)OCCN(CC)CC | inactive
39 | C[C@]12CCC(=O)C[C@@H]1CC[C@@H]1[C@@H]2CC[C@]2(C)C=CC[C@@H]12 | inactive
40 | CN(C)C(=O)CCSC(SCCC(=O)O)c1cccc(/C=C/c2ccc3ccc(Cl)cc3n2)c1 (centres undefined) | inactive
41 | CC(=O)Nc1ccc(NC(=S)NC(=O)c2ccc(C(C)(C)C)cc2)cc1 | inactive
42 | O=P(O)(O)OP(=O)(O)O | inactive
43 | CCOC(=O)C1=C(COCCN)NC(C)=C(C(=O)OC)C1c1ccccc1Cl (centres undefined) | inactive
44 | Cc1c(C)c2c(c(C)c1OC(=O)CCC(=O)O)CC[C@@](C)(CCC[C@H](C)CCC[C@H](C)CCCC(C)C)O2 | inactive
45 | C[C@H](CCCC(C)(C)O)[C@H]1CC[C@H]2[C@@H]3CC=C4C[C@@H](O)CC[C@]4(C)[C@H]3CC[C@]12C | inactive
46 | O=C(CCCN1CCN2CCCC2C1)c1ccc(F)cc1 (centres undefined) | inactive
47 | CC(C)=CCC/C(C)=C/C=C/C(C)=C/C=C/C(C)=C/C=C/C=C(C)/C=C/C=C(C)/C=C/C=C(\C)CCC=C(C)C | inactive
48 | Cc1cc(-c2ccc(N=Nc3c(S(=O)(=O)O)cc4cc(S(=O)(=O)O)cc(N)c4c3O)c(C)c2)ccc1N=Nc1c(S(=O)(=O)O)cc2cc(S(=O)(=O)O)cc(N)c2c1O | inactive
49 | CC(C)NCC(O)COc1ccccc1-n1cccc1 (centres undefined) | inactive
50 | CC(=O)Oc1cccc2c1C(=O)c1c(OC(C)=O)cc(C(=O)O)cc1C2=O | inactive
51 | Cn1c(=O)c2c(ncn2CCOC(=O)C(C)(C)Oc2ccc(Cl)cc2)n(C)c1=O | inactive
52 | Cc1cc(C(=O)NCCc2ccc(S(=O)(=O)NC(=O)NN3CCCCCC3)cc2)no1 | inactive
53 | O=C(OC1C[C@@H]2CC3C[C@H](C1)N2CC3=O)c1c[nH]c2ccccc12 (some centres undefined) | inactive
54 | O=C(O)CC/C=C\CC[C@@H]1[C@@H](N2CCCCC2)[C@@H](O)C[C@@H]1OCc1ccc(-c2ccccc2)cc1 | inactive
